USP30 block: human USP30 deubiquitinase inhibition; Q70CQ3; purified USP30, Ub-rhodamine cleavage fluorescence; inhibition, % at 25 µM; 47,000 tested, 5.3% active; AID 1645860
Target sequence (Q70CQ3 whole entry, looked up): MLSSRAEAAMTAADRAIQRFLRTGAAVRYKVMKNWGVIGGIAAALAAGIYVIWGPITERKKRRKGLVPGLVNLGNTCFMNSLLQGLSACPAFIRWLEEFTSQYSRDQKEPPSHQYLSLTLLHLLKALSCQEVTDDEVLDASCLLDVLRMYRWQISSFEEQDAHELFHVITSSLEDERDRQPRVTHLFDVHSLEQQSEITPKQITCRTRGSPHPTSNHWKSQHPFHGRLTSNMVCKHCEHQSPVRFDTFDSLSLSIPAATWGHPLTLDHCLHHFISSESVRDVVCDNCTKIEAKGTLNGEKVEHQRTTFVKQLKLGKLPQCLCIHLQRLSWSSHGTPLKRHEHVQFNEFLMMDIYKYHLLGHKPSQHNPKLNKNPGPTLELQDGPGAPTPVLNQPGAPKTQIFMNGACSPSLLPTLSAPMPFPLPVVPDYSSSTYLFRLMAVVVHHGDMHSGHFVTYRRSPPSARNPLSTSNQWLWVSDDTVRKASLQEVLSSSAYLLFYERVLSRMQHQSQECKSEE
USP10 block: inhibitors of human USP10 deubiquitinase; Q14694; purified USP10, Ub-rhodamine fluorescence, 60 min; inhibition, % at 20 µM; 47,000 tested, 1.1% active; AID 1645856
USP28 inh: human USP28 deubiquitinase inhibition. Q96RU2. purified USP28, Ub-rhodamine cleavage fluorescence, 30 min. inhibition, % at 25 µM. 47,000 tested, 3% active. AID 1645857
USP17 block: blocks human USP17 ubiquitin-rhodamine cleavage. purified USP17, Ub-rhodamine cleavage fluorescence, 3 h. AID 1645855. inhibition, % at 50 µM. 47,000 tested, 6.5% active
USP8 block: human USP8 deubiquitinase inhibition. purified USP8, Ub-rhodamine cleavage fluorescence, 30 min. inhibition, % at 20 µM. P40818. 47,000 tested, 4.2% active
Numbers without * were called inactive; / = not tested or not shown. Only some compounds are listed: those with a hit (about 14% of all), similar ones and a draw of the others. Cut-off read from the data, not from the text of the source: active = inhibition above about 30%; inactive = the rest.

SMILES	USP30 block	USP10 block	USP28 inh	USP17 block	USP8 block
CCCCCC1OC(=O)c2c(C)cccc2Oc2ccc(O)c(CO)c2/C=C/C1O (configuration not stated)	19	12	47*	23	12
CCOC(=O)c1noc2ncnc(Nc3ccc(N4CCC(C)CC4)cc3)c12	-2	1	-3	2	50*
COc1ccc(CNC(=O)CCc2nc3sc4c(c3c(=O)[nH]2)CCCCC4)cc1	-48	-5	-22	51*	-3
O=C(O)C1CCCN(Cc2c(-c3ccc4c(c3)OCO4)nc3ncccn23)C1 (configuration not stated)	3	-3	8	8	8
CNC(=O)c1c2n(c3ncccc13)CCN(S(=O)(=O)c1ccc(-c3ccccc3)cc1)C2	-22	34*	-2	52*	14
COc1cccc(OC)c1C(=O)C1CC(=O)Nc2n[nH]c(C)c21 (configuration not stated)	5	-1	-2	-2	2
Cn1cc2cccc(NC(=O)c3ccc(F)cc3)c2n1	-3	2	9	87*	91*
COc1ccc(N2CCN(Cc3nnnn3Cc3ccc4c(c3)OCO4)CC2)cc1	53*	1	3	42*	-5
COc1ccc(OC)c(C(=O)COC(=O)c2ccc3ccccc3n2)c1	0	2	12	27	19
CS(=O)(=O)c1cccc(C(=O)Nc2sc3c(c2C(N)=O)CCCC3)c1	15	20	0	36*	10
O=S(=O)(c1ccc(F)cc1)N1CCC[C@@H](Cn2nnc(-c3ccccn3)n2)C1	-6	1	-11	-8	-14
Cc1ccc(-n2c(-c3ccccc3)cn3c4c(=O)[nH]c(=O)n(C)c4nc23)cc1C	-44	4	5	78*	0
C=C(C)[C@@H]1CC[C@@H](C)C2=C(C1)[C@](C)(O)CC2=O	2	2	-10	-8	0
CCOc1ccccc1NC(=O)Cn1c(=O)n(CCC(=O)NCCc2ccc(OC)c(OC)c2)c(=O)c2ccccc21	20	13	16	14	22
Cn1ncc2c(NCc3ccccc3)nc(N3CCCCC3)nc21	-12	11	4	-6	-11
C=C[C@@]1(C)CC[C@H]2C(=CC[C@@H]3[C@]2(C)CCC(=O)[C@]3(C)CO[C@@H]2O[C@H](CO)[C@@H](O)[C@@H](O)[C@@H]2O)C1	6	-4	4	9	1
Cc1ccc(Nc2nc(NCCc3ccccc3)nc3c2cnn3C)cc1	16	-1	-9	74*	-6
O=C(Cn1ncc2c1-c1ccccc1OC2)Nc1ccc(F)c(Cl)c1	35*	7	13	-5	-4
O=C(CCc1nnc2n(Cc3ccc(F)cc3)c(=O)c3ccccc3n12)N1CCN(C(=O)c2ccco2)CC1	5	-4	-10	-7	-12
CCN(CC(=O)Nc1ccc(C#N)cc1)Cc1nc2ccccc2c(=O)[nH]1	-15	1	-4	-6	-12
C/C=C1/C2=CCCN3C(=O)O[C@H]([C@H]1O)[C@H]23	14	5	69*	72*	8
COc1ccc(OCCn2c(C3CC(=O)N(C)C3)nc3ccccc32)cc1 (configuration not stated)	11	0	10	0	23
CCN(CC)c1ccc(C(=O)CN2CCC(S(=O)(=O)c3ccc(-c4ccco4)cc3)CC2)cc1	-10	-6	10	31*	-5
O=C(CCc1nnc2ccc(N3CCCCC3)nn12)NCCN1CCOCC1	13	0	-2	10	41*
CC12c3ccc4c(c3C(=O)c3occ(c31)C(=O)CC2O)CCC4=O (configuration not stated)	-187	-12	54*	-24	-337
SMILES	USP30 block	USP10 block	USP28 inh	USP17 block	USP8 block
CCn1cc(Cl)c(C(=O)N2CCc3c(nc(-c4ccccc4)[nH]c3=O)C2)n1	22	-1	4	13	23
COc1ccc(Nc2nc(N3CCN(C)CC3)nc3c2C(=O)CCC3)cc1	0	0	0	-7	5
C[C@@H]1CC[C@H]2C(CN(C)CC(C)(O)c3ccccc3)C(=O)O[C@]23[C@H]1CC[C@@]1(C)O[C@@H]31 (some centres not stated)	-8	1	-10	-17	-5
CN(C(=O)c1cccs1)c1nc2c(s1)CCc1occc1-2	-5	4	-21	37*	6
Cc1ccc(NC(=O)Cc2nnc3ccc(-c4nc(C)no4)cn23)c(C)c1	9	3	0	10	-134
COc1ccc(-c2cc3nc([C@H](C)NC(=O)COc4ccccc4F)nn3cn2)cc1	47*	18	12	38*	17
Cc1ccccc1Cn1cc(SCC(=O)Nc2ccc(F)cc2)c2ccccc21	9	10	1	-3	-8
CC(C)C(=O)N1CCc2cc(-c3csc(NC(=O)CN4CCCCC4)n3)ccc21	-57	-10	-14	-13	-61
Cc1ccccc1CNC(=O)c1cccc(-c2cnc(N3CCCC3)nc2)c1	32*	-3	8	5	6
CCC(C)[C@H](NC(=O)N1CCn2c1nc1ccccc12)C(=O)NCCC1=CCCCC1 (some centres not stated)	-25	1	-16	36*	0
COc1cccc2cc(C(=O)Nc3ccc4c(c3)OCCO4)oc12	1	7	51*	1	0
COC1C(CO)O[C@@H](O[C@H](C[C@@]2(C)[C@H](C)CCC(=O)[C@@H]2C)/C(C)=C/Cc2c(O)c(Cl)c(C)c(C=O)c2O)C(O)C1O (some centres not stated)	27	-3	4	11	2
COc1cccc(NC(=O)C2CCC(CNS(=O)(=O)c3ccc4c(c3)C(C)(C)C(=O)N4C)CC2)c1 (configuration not stated)	0	3	76*	0	-8
c1ccc(-n2c(SCCc3ccncc3)nnc2N2CCOCC2)cc1	42*	-1	11	19	16
Fc1ccccc1CSc1nnc(-c2ccccn2)n1Cc1ccco1	15	1	32*	0	-8
COc1cccc(-c2noc(C3CCCN3C(=O)Nc3ccccc3C)n2)c1 (configuration not stated)	3	0	-15	-12	-10
C#CCNC(=O)CC[C@H]1CNC(=O)[C@@H]2[C@@H](CCN2C2CCCCC2)N1C	32*	3	30	-42	42*
O=C(Nc1ccccc1)c1sc(-c2ccccc2)nc1-c1ccccc1	19	4	5	6	9
CCOC(=O)c1sc2nc(C)nc(NCc3ccccn3)c2c1C	31*	-1	5	11	5
COc1cccc(-c2cn3c(-c4ccccc4)c(-c4ccccc4)nc3n2-c2cccc(Cl)c2)c1	6	1	5	28	81*
O=C(Nc1ccc2c(c1)OCO2)c1ccc2noc(-c3ccc(Cl)cc3)c2c1	10	11	17	38*	5
COC(=O)c1ccccc1NC(=O)c1cc2ccccc2c(=O)s1	-3	0	-4	0	0
c1ncn(CC2CCCN2Cc2nc(-c3ccoc3)no2)n1 (configuration not stated)	-160	-9	-35	-46	-6
Cc1nc(-c2ccccc2F)sc1C(=O)Nc1cccnc1	-102	-2	11	54*	27
